# Bioassay records: PubChem BioAssay, National Center for Advancing Translational Sciences (NCATS)
# HTT aggregate: reduces HttQ103-GFP aggregates in PC12 cells. PC12 HttQ103-GFP aggregates, Acumen cytometry, 40 h. Potency, µM (titrated, usually from 46.1 µM), usual class: inhibitors. 220,000 compounds, 1.1% hits; further: nearly all actives have a fitted effect of over 60% in size
#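 PC12 cells with ecdysone-inducible HTT exon1 Q103-GFP, induced by 100 nM tebufenozide, given compounds in a concentration series. GFP aggregates (1–25 um, 6 SD above background) counted in lysates by laser-scanning cytometry, 488 nm excitation.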
# HPGD block: inhibitors of human 15-hydroxyprostaglandin dehydrogenase (HPGD) | P15428 | purified HPGD, NADH fluorescence kinetic, PGE2 substrate | Potency, µM, most hits filed as inhibitors | 150,000 compounds, 4.3% hits | AID 894; active means well fitted inhibition curve with a large enough effect, not every such curve was filed as active; inconclusive means small, poorly fitted or top-dose-only effect, or another doubt; inactive means no such curve, though single readings can be large or run the other way
# Target sequence (P15428 whole entry, looked up): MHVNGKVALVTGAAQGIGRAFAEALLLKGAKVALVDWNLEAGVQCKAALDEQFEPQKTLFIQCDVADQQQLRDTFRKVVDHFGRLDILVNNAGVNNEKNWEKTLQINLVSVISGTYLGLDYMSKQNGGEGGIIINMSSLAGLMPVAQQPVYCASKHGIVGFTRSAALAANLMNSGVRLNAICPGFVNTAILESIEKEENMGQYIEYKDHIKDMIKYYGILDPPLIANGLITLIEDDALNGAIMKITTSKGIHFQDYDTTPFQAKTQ
#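 20 nM HPGD preincubated 15 min at room temperature with compound in 50 mM Tris-HCl pH 8, 0.01% Tween 20. Started with 1 mM NAD+ and 30 uM prostaglandin E2; NADH fluorescence (360/450 nm) read 5 times over 30-s intervals, last minus first.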
# HTT cytoprotect: protects HTT-Q103 PC12 cells, measured by ATP; PC12 HTT-Q103 induced, cytoprotection, ATP luminescence, 40 h; Potency, µM (titrated, usually from 56.4 µM), actives largely listed as activators; 230,000 compounds, 0.14% hits; further: nearly all actives have a fitted effect of over 45% in size
#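 Cells were plated at 1500 per well in phenol red-free DMEM with 5% equine and 5% calf serum. Tebufenozide (100 nM final) and compounds were added, then ATPlite reagent, and luminescence was read.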
# Lamin A splicing: changes lamin A minigene splicing in HeLa cells; Potency, µM (series often up to 46.1 µM), hits mostly inhibitors; 200,000 compounds, 0.01% hits; HeLa LMNA splicing GFP/RFP minigene ratio, 48 h; active means well fitted inhibition curve with a large enough effect in the signal ratio, with a control signal flat, not every such curve was filed as active; inconclusive means small, poorly fitted or top-dose-only effect, or effect the other way, or a change in a side signal; the % refers to the signal ratio
#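 S3 HeLa stable clones carrying a lamin A-EGFP splicing minigene plus DsRed2 were seeded at 600 cells/well in Opti-MEM with 2% FBS, pin-dosed and incubated 48 h at 37°C. Acumen cytometry (488 nm) gave the GFP/RFP total-intensity ratio.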
# ALDH1A1 block: ALDH1A1 (human) enzyme inhibition. Potency, µM (doses to about 75.3 µM), usual class: inhibitors. Purified ALDH1A1, NADH fluorescence, propionaldehyde substrate. P00352. 220,000 compounds, 7.3% hits; active means well fitted inhibition curve with a large enough effect, not every such curve was filed as active; inconclusive means small, poorly fitted or top-dose-only effect, or another doubt; inactive means no such curve, though single readings can be large or run the other way
# Target sequence (P00352 whole entry, looked up): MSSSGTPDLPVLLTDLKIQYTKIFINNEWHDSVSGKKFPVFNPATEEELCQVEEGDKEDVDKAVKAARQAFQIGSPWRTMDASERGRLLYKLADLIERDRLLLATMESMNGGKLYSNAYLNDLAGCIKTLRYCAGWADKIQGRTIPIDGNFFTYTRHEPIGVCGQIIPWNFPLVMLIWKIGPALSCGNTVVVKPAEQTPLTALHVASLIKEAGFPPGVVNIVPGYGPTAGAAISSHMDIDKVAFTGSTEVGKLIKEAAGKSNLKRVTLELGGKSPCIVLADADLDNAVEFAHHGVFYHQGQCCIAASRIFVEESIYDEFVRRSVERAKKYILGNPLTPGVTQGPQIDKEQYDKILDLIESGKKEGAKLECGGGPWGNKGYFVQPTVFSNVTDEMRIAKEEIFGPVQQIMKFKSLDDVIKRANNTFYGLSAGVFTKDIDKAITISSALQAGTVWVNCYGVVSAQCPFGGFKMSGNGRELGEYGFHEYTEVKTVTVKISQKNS
# Numbers stand for hits; – = inactive; ? = inconclusive; · = no result shown; ! = not confirmed by another sample; [ ] = remark or other dose. Only some compounds are listed: those with a hit (about 8.8% of all), similar ones and a draw of the others. Unless noted, the call rests on the fitted dose curve; in most records, active means well fitted curve in the direction sought with a large enough effect; inconclusive means small, poorly fitted or top-dose-only effect, or another doubt; inactive means no such curve, though single readings can be large; an effect the other way counts as inactive or inconclusive.
SMILES,HTT aggregate,HPGD block,HTT cytoprotect,Lamin A splicing,ALDH1A1 block
c1ccc(-c2cc(-c3ccccc3)[n+](-c3ccccc3)c(-c3ccccc3)c2)cc1,3.98µM,·,–[10 µM],·,·
O=C1NC(=O)C(C(CC(=O)c2ccccc2)c2ccccc2)C(=O)N1 (configuration not stated),–[9.22 µM],·,–[10 µM],–,0.1µM
NC(N)=Nc1ccc2[nH]c3c(c2c1)C[C@]1(O)[C@@H]2Cc4ccc(O)c5c4[C@]1(CCN2CC1CC1)[C@H]3O5,·,·,–[1.9 µM],·,·
CC1=CC(=O)NP(=O)(Oc2ccc3ccccc3c2)N1 (configuration not stated),–,35µM,–,–,?
Cl/C=C/Cl,·,–,–,·,–
COc1ccc(N=Nc2c(O)[nH]c(=S)[nH]c2=O)cc1,–,·,–,–[9.22 µM],–
O=S(=O)(NCCO)c1cc[c]([Sb](=[O])([OH])[OH])cc1,·,·,–[10 µM],·,·
NS(=O)(=O)c1ccc(-c2ccc([As](=O)(O)O)cc2)cc1,·,–,–[10 µM],·,–[13.5 µM]
O=C(COc1ccc(S(=O)(=O)N2CCOCC2)cc1)N1CCN(Cc2ccc3c(c2)OCO3)CC1,?,–,–[10 µM],?,–
C=CCn1c(O)c(/C(CC)=N/NC(=S)Nc2ccccc2)c(=O)[nH]c1=O,–[9.22 µM],·,–[10 µM],·,18µM
O=C(O)C1Sc2[nH]c(=O)sc2C2c3cc(Cl)ccc3OC(=O)C12 (configuration not stated),–,?,–[0.074 µM],–,13µM
Cn1ncnc2c(=O)n(C)c(=O)nc1-2,5.01µM,–,–,?,?
Cc1cccc(C2=NCC(=O)N(CC(=O)NCc3ccco3)c3sc4c(c32)CCCC4)c1,11.2µM,28.2µM,–,–,20µM
CNCCc1c[nH]c2ccccc12,?,·,–,–,18µM
Cc1[nH]n(-c2ccccc2)c(=O)c1C(c1ccc([N+](=O)[O-])cc1)c1c(C)[nH]n(-c2ccccc2)c1=O,–,28µM,–[10 µM],?,13µM
CCC(=NCCO)c1c(O)n(C2CCCCC2)c(=O)[nH]c1=O,–,–,–[0.074 µM],–,–
CC(C)C[C@H](NC(=O)[C@H](Cc1ccccc1)NC(=O)CNC(=O)[C@@H](NC(=O)[C@@H](N)Cc1ccc(O)cc1)[C@H](C)O)C(=O)N[C@H](C(=O)O)[C@H](C)O,·,·,–,·,–
N#CC(C#N)=Cc1ccc(O)c(O)c1,–,32µM,–,?,11µM
CC(C)[C@]1(NC(=O)[C@@H]2C=C3c4cccc5[nH]cc(c45)C[C@H]3N(C)C2)O[C@@]2(O)C3CCCN3C(=O)[C@H](Cc3ccccc3)N2C1=O (some centres not stated),·,?,–[1.9 µM],·,?
Cn1cccc1/C=C1/C(=O)NC(=S)N(Cc2ccc(F)cc2)C1=O,–[9.22 µM],·,–[10 µM],·,·
C[N+]1(C)CCO[C@@](O)(c2ccc(-c3ccc([C@]4(O)C[N+](C)(C)CCO4)cc3)cc2)C1,·,·,–[1.9 µM],·,·
N#CC1(c2ccccc2)CCN(C2CC(=O)N(c3ccc4c(c3)OCO4)C2=O)CC1 (configuration not stated),–[9.22 µM],·,–,·,8.91µM
COC(=O)N(c1ccccc1)P1(=S)OCCO1,–,8.91µM,–,–,3.98µM
CNC(=O)Oc1cccc(-c2cn3cc(OC(=O)NC)ccc3n2)c1,–,?,·,–,?
c1ccoc1,·,–,–,·,–
SMILES,HTT aggregate,HPGD block,HTT cytoprotect,Lamin A splicing,ALDH1A1 block
COC(=O)c1ccc(N2C(=O)CC(N3CCC(O)(c4ccc(Br)cc4)CC3)C2=O)cc1 (configuration not stated),–,–,–,–,3.2µM
O=C1NC(=O)C(=Cc2ccc(SC3CCCCC3)o2)C(=O)N1,–,·,·,·,25µM
O=C1C2CC=CCC2C(=O)N1SC(Cl)(Cl)Cl (configuration not stated),14.1µM,7.08µM,–,?,0.398µM
CCOC(=O)c1ccc(NC(=O)C2C3C=CC(O3)C2C(=O)O)cc1 (configuration not stated),–,–,–,–,10µM
NC[C@H](O)c1cc(O)c(O)cc1F,·,·,–[1.9 µM],·,·
CCCCn1c(O)c(C=NCCCn2ccnc2)c(=O)[nH]c1=O,–,–,–,–,18µM
O=C(Nc1cccc(Cl)c1)OC1CN2CCC1CC2 (configuration not stated),–[9.22 µM],·,–[10 µM],·,–
COC(=O)C1=CO[C@@H](C)[C@@H]2CN3CC[C@]4(C(=O)Nc5c4ccc(OC)c5OC)[C@H]3C[C@H]12,·,–,–,·,–
N#CC(C#N)=Cc1ccc(-c2ccccc2F)o1,?,–,·,–,8.9µM
O=CN1C[C@H]2C[C@@H](C1)c1cccc(=O)n1C2,·,·,–,·,·
CCN1CCN(c2ncnc3ccc(Br)cc23)CC1,7.08µM,–,–[0.074 µM],–,?
CN(C)CCCNCC(=O)Nc1ccc(Cl)cc1C(=O)c1ccccc1,–,·,–,·,2.8µM
CN(C)c1ccc(-[n+]2c(-c3ccccc3)cc(-c3ccccc3)cc2-c2ccccc2)cc1,1.12µM,·,–,?,–
Cc1ccc([N+](=O)[O-])cc1C,·,–,–,·,?
Cc1ccc(OP(=O)(Oc2ccc(C)cc2)Oc2ccc(C)cc2)cc1,·,–,–,·,–
N#CC(C#N)=Cc1ccc(-c2ccccc2)o1,–,–,?,?,?
C[C@H](N)c1cccc(Cl)c1Cl,·,·,–[1.9 µM],·,·
N#CC1(c2ccccc2)CCN(C2CC(=O)N(c3ccc(F)cc3)C2=O)CC1 (configuration not stated),–,·,–,·,31.6µM
COc1ccc(C2=NCC(=O)N(CC(=O)NCc3ccco3)c3sc4c(c32)CCCC4)cc1,–,–,–,?,15.8µM
COC[C@H]1OC(=O)c2coc3c2[C@@]1(C)C1=C(C3=O)C2CCC(=O)[C@@]2(C)C[C@H]1OC(C)=O (some centres not stated),·,35µM!,–,?,28µM!
Nc1ncc([N+](=O)[O-])s1,·,?,–,·,25.1µM
O=C(O)Cc1ccc([N+](=O)[O-])cc1[N+](=O)[O-],·,–,–[10 µM],·,–[13.5 µM]
O=c1c2ccccc2nc(CSc2ncnc3nc[nH]c23)n1-c1ccccc1,–,–,–,?,?
Cc1cccc(N2C(=O)NC(=O)/C(=C\c3ccc4c(c3)CCCN4Cc3ccccc3)C2=O)c1,?,7.1µM,–[10 µM],–,0.18µM
CCCC(=O)Cl,·,–,–,·,–
SMILES,HTT aggregate,HPGD block,HTT cytoprotect,Lamin A splicing,ALDH1A1 block
N#CCc1ccccc1,·,–,–,·,–
COC1=C[C@H]2[C@@H]3Cc4ccc(OC)c(O)c4[C@@]2(CCN3C)CC1=O,·,·,–,·,·
CCOP(=S)(OCC)SCn1c(=O)oc2cc(Cl)ccc21,·,?,·,?,–
CN1[C@@H](CC(=O)c2ccccc2)CCC[C@@H]1C[C@@H](O)c1ccccc1,·,–,–,–,–
CNC(=O)Oc1ccc2c(c1)C(=O)c1ccccc1CO2,–,–,–,–,11µM
O=C(OCC(=O)c1ccc([N+](=O)[O-])cc1)/C(=C/c1ccc(Cl)cc1)NC(=O)c1ccccc1,–,–,·,–,7.94µM
ClCc1ccccc1,·,–,–,·,–
Cc1nn(-c2ccccc2)c2c1C(c1ccc3c(c1)OCO3)SCC(=O)N2 (configuration not stated),–,8.9µM,–[10 µM],–,–
CN(C)c1ccc(NC(=O)Oc2ccccc2)cc1,–,–,–,–,?
